PLK1 PBD inh = PLK1 (human) polo-box domain binding inhibition; P53350; Plk1 PBD binding of FITC phosphopeptide, fluorescence polarization; Potency, µM, inactives show max response, negative = inhibition, actives largely listed as inhibitors; 360,000 compounds, 2.8% hits; AID 720504; also: series mostly up to about 57 µM; nearly all actives have a fitted effect of over 65% in size
Sfp inh = blocks B. subtilis Sfp PPTase activity. Q9F4F7. Biochemical Sfp PPTase activity, qHTS. Potency, µM, without a hit: largest response in the series, negative = inhibition, hits mostly inhibitors. 310,000 compounds, 3.5% hits;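 also: the enzyme is Sfp with the accession as filed and its product quenches rhodamine fluorescence; 0% = enzyme reaction without inhibitor and -100% = no enzyme wells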
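Sfp 15 nM + cpd, 15 min RT; start w/ rhodamine-CoA 5 uM, BHQ-2-YbbR 12.5 uM (final); 50 mM Hepes pH 7.6, 10 mM MgCl2, 0.01% NP-40, 0.01% BSA; read 525/598 nm at 0 and 30 min.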
ALDH1A1 block = ALDH1A1 (human) enzyme inhibition; P00352; Purified ALDH1A1, NADH fluorescence, propionaldehyde substrate; Potency, µM (series often up to 75.3 µM), inactives show top-dose activity, negative = inhibition, actives largely listed as inhibitors; 220,000 compounds, 7.3% hits; active = well fitted inhibition curve with a large enough effect, not every such curve was filed as active; inconclusive = small, poorly fitted or top-dose-only effect, or another doubt; inactive = no such curve, though single readings can be large or run the other way;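 also: plate controls were no enzyme wells and a reference inhibitor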
Target sequence (P00352 whole entry, looked up): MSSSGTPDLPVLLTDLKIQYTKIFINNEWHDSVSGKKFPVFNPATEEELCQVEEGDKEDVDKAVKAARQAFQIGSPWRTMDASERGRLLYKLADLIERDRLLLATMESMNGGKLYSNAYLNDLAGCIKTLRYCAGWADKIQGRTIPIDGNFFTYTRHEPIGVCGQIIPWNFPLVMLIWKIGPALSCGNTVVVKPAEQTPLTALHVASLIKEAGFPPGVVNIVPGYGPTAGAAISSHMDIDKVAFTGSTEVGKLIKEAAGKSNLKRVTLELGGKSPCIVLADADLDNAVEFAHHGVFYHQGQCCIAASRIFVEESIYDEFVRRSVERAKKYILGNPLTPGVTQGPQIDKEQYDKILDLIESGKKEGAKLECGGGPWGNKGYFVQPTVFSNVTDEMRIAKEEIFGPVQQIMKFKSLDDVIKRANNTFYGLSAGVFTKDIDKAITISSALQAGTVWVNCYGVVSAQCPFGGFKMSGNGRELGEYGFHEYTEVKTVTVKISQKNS
Gal4-VP16 FLuc = Gal4-VP16 reporter inhibition counter-screen; Potency, µM (doses to about 53.6 µM), without a hit: top-dose activity, negative = inhibition, most hits filed as inhibitors; Drosophila S2 Gal4-VP16 UAS-luciferase, luminescence, 20 h; 310,000 compounds, 3.5% hits;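 also: Gal4-VP16 expression switched on by copper sulfate through the metallothionein promoter; nearly all actives have a fitted effect of over 50% in size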
RORg inh = blocks mouse ROR gamma transcriptional activity. P51450. Drosophila S2 Gal4-RORgamma UAS-luciferase reporter, 20 h. Potency, µM (highest dose often 53.6 µM), inactives show at the top dose activity change, negative = inhibition, most hits filed as inhibitors. 310,000 compounds, 5.4% hits; also: nearly all actives have a fitted effect of over 60% in size
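Read-out: Photinus luciferase luminescence; inhibitors lower reporter signal. Insect Schneider cells with Gal4-ROR gamma fusion under metallothionein promoter, UAS reporter; 700 uM final copper sulfate induction, 20 hr, ambient temperature.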
* hit, by the source's call; i = inactive; u = inconclusive; x = no result shown; [ ] = dose if it differs, or a comment. A selection: hits, their analogues and other compounds. The true share with any hit is near 12%. Unless noted, calls follow the shape of the dose curve; as a rule, active = well fitted curve in the direction sought with a large enough effect; inconclusive = small, poorly fitted or top-dose-only effect, or another doubt; inactive = no such curve, though single readings can be large; an effect the other way counts as inactive or inconclusive. Unless noted, % is scaled to controls: 0 for no effect and ±100 for the full control effect; potency is read from the fitted curve at half-maximal effect.

SMILES	PLK1 PBD inh	Sfp inh	ALDH1A1 block	Gal4-VP16 FLuc	RORg inh
CCN(CC)c1ccc2cc(-c3nc4ccccc4n3C)c(=O)oc2c1	-2.4%	7.0%	u	2.1%	1.4%
O=C(c1ccc(=O)[nH]c1)N(c1ccccc1)C(CCc1ccccc1)c1nc2ccccc2[nH]1 (centres undefined)	-0.8%	x	x	x	x
CNC(=S)Nc1cc(Cl)ccc1Oc1ccccc1	-7.4%	19.9%	1.6%	u	14.1µM*
O=[N+]([O-])/C=C/c1cn(Cc2ccc(Cl)cc2)c2ccccc12	-25.3%	-11.6%	u	u	u
O=C(CCCCC(=O)NN=Cc1ccccc1O)NN=Cc1ccccc1O	2.2%	x	x	x	x
O=C(CCS(=O)(=O)c1cccc2nsnc12)N1CCN(C(=O)c2ccco2)CC1	-2.1%	-13.8%	25.1µM*	x	-1.5%[0.365 µM]
COCCn1c(SCC(=O)Nc2ncc(C)s2)nc2sc3c(c2c1=O)CCC3	x	-27.1%	-12.3%	10µM*	-68.6%
C=CCc1c(C)[nH]c2c(OC)cccc2c1=S	-2.4%	12.6µM*	u	u	11.2µM*
COc1ccc(/C=C2\SC(=S)N(C(Cc3ccccc3)C(=O)O)C2=O)cc1 (centres undefined)	26.7µM*	-42.1%	u	2.2%	38.6%
COc1ccc2nc3cc(Cl)ccc3c(Nc3cc(C(C)C)c(O)cc3C)c2c1	7.2%	50.1µM*	x	-7.8%	0.2%
CC(=O)Nc1ccc(C(=O)Nc2cccc(S(=O)(=O)N(C)c3ccccc3)c2)cc1	-9.7%	x	x	x	x
Cc1ccccc1C(=O)NNC(=O)/C=C\C(=O)O	u	22.4µM*	x	u	3.55µM*
Cc1ccccc1OC1=NS(=O)(=O)c2ccccc21	29.9µM*	11.5%	1.6%	-5.2%	-14.5%
O=C(NCCCN1CCOCC1)c1cn(-c2ccccc2)nc1-c1ccc(Br)cc1	-6.7%	x	x	x	x
O=c1[nH]c(=S)[nH]c2c1C(c1ccc(Br)cc1)c1c([nH]c(=S)[nH]c1=O)O2	5.97µM*	44.7µM*	x	-0.1%	-11.8%
CCOc1ccc(OCC)c(S(=O)(=O)N2CCOCC2)c1	-6.8%	9.3%	-3.3%	5.6%	2.9%
CNc1cc([N+](=O)[O-])ccc1N/C=C/C(=O)c1cccs1	-12.6%	8.5%	u	u	u
COc1cc(C(=O)NCCC(=O)NCc2cccs2)cc(OC)c1OC	-2.8%	x	x	x	x
O=C(CCC(=O)N1CCOCC1)NCCc1ccc(Cl)cc1Cl	3.5%	13.5%	x	-11.7%	6.31µM*
Cc1ccc(S(=O)(=O)Cc2cc(F)c([N+](=O)[O-])cc2[N+](=O)[O-])cc1	2.38µM*	-1.9%	x	6.31µM*	-41.1%
COC(=O)c1cccc(NC(=O)NC23CC4CC(CC(C4)C2)C3)c1	-3.3%	13.8%	31.6µM*	-2.7%	-6.9%
COc1cccc(-c2cc(C(=O)N3CCN(S(=O)(=O)c4ccccc4)CC3)[nH]n2)c1	-9.2%	17.1%	x	1.6%	30.0%
Fc1ccccc1/C=N/n1c(C2CCCCC2)n[nH]c1=S	u	u	x	u	11.2µM*
COc1cccc(/C=N/n2c(C3CCCCC3)n[nH]c2=S)c1	21.2µM*	-20.5%	x	10µM*	4.47µM*
COC(=O)/C(=C\c1c[nH]c2ccccc12)NC(C)=O	-4.7%	-16.9%	-1.6%	-14.0%	u
SMILES	PLK1 PBD inh	Sfp inh	ALDH1A1 block	Gal4-VP16 FLuc	RORg inh
N[C@@H](COC(c1cccc(F)c1)c1ccccc1OCc1ccccc1)C(=O)O (some centres undefined)	x	-14.2%	x	-1.4%	17.0%
O=C(O)CCSc1nnc(-c2ccc3c(c2)OCO3)o1	-0.4%	-1.7%	-14.9%	3.98µM*	2.82µM*
CC1C/C(=C/c2ccncc2)C(=O)/C(=C/c2ccncc2)C1 (centres undefined)	-27.0%	u	-1.7%	2.82µM*	7.08µM*
O=C(NNC1=Nc2ccccc2SC1)c1ccc(Cl)cc1	2.4%	21.7%	x	5.62µM*	1.12µM*
CN1c2ccsc2/C(=N/Nc2ccc(F)cc2)CS1(=O)=O	26.7µM*	-13.0%	1.0%	23.9%	u
c1ccc2sc(Nc3nc4cc5c(cc4s3)OCO5)nc2c1	-1.8%	u	u	-9.5%	-2.7%
CN(C)S(=O)(=O)c1cccc(C(=O)OCC(=O)Nc2sccc2C#N)c1	-10.6%	79.4µM*	u	-5.0%	16.7%
O=C(c1cccs1)N1C[C@H](n2cc(C3CC3)nn2)[C@@H](O)C[C@@H]1c1ccc(Cl)cc1	-8.3%	x	x	x	x
